The list is not random: actives were taken first. Their share in the collection is about 2.8%.
HTT aggregate – inhibitors of mutant huntingtin aggregate formation in PC12 cells | PC12 HttQ103-GFP aggregates, Acumen cytometry, 40 h | Potency, µM (highest dose often 46.1 µM), for the others: at the highest dose activity change, negative = inhibition, most hits filed as inhibitors | 220,000 tested, 1.1% active | AID 1688; further: on the % scale 0 is the no-effect control and ±100 the full control effect; nearly all actives have a fitted effect of over 60% in size
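Ecdysone-promoter PC12 model expressing HTT exon 1 Q103 fused to GFP, induced by tebufenozide at 100 nM final. Compounds titrated; aggregates sized 1–25 µm scored on a 488 nm laser cytometer.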
TGFb SMAD3 inh – TGF-b pathway inhibition | HepG2 CAGA-GFP TGF-b/SMAD3 reporter, GFP fluorescence, 18 h; TGF-beta stimulated, 500 pg/mL final | Potency, µM (doses to about 46.1 µM), for inactives: top-dose activity, negative = inhibition, most hits filed as inhibitors | 410,000 tested, 1.2% active; further: on the % scale 0 is the no-effect control and ±100 the full control effect; nearly all actives have a fitted effect of over 65% in size
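HEPG2 CAGA-GFP, 1000 cells/well; 2 h settle, 37 C; cpd via pin tool; TGF-b 500 pg/mL final; 18 h, 37 C; GFP imaging ex488/em500-530; %Activity normalised to -TGF-b and +DMSO controls; CRC fit, curve class.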
HTT cytoprotect – Huntington cell model cytoprotection by ATP luminescence. PC12 HTT-Q103 induced, cytoprotection, ATP luminescence, 40 h. Potency, µM (top dose mostly 56.4 µM), for inactives: cytoprotection (ATP increase), hits mostly activators. 230,000 tested, 0.14% active; further: % of control where 0% means no effect; nearly all actives have a fitted effect of over 45% in size
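Rat PC12, Q103 Htt exon1-GFP fusion, ecdysone promoter; tebufenozide inducer 100 nM final; compound titration; qHTS, 1500 cells/well; ATPlite luminescent read.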
HepG2 tox – HepG2 cytotoxicity, counter-screen for TGF-b inhibitors; HepG2 CAGA-GFP viability, ATP luminescence, 18 h; Potency, µM (highest dose often 46.1 µM), inactives show at the top dose activity change, negative = cytotoxicity, most hits filed as cytotoxic; 410,000 tested, 0.76% active; AID 588856
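CellTiter-Glo luminescence gave cytotoxicity after 18 hours at 37 degrees C. The cells were HepG2 CAGA-GFP in 1% FBS DMEM, stimulated with 500 pg/mL TGF-beta after compound addition. %Activity was normalised to no-cell wells (complete cell-killing) and DMSO (no toxicity), and curves were fitted and classified.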
ATXN viability – viability counter-screen for ATXN expression inhibitors. S2 cells (HEK-293 line with an ATXN2-luciferase reporter) viability, CellTiter-Fluor protease fluorescence, 24 h. Potency, µM (series often up to 56.7 µM), actives largely listed as cytotoxic. 400,000 tested, 0.49% active. AID 651635; further: nearly all actives have a fitted effect of over 40% in size
ATXN2 expr inh – ATXN2 expression inhibition; Potency, µM (doses to about 57 µM), inactives show at the highest dose activity change, negative = inhibition, usual class: inhibitors; 360,000 tested, 0.72% active; HEK-293 ATXN2-luciferase reporter, luminescence, 24 h; AID 1745845; further: on the % scale 0 is the no-effect control and ±100 the full control effect; nearly all actives have a fitted effect of over 55% in size
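qHTS (up to 57 uM final) was run with 24 h compound exposure of reporter cells at 37 °C. Each well was multiplexed: SteadyGlo luminescence measured ATXN2-luciferase expression after a fluorogenic Gly-Phe-AFC viability readout (25 uM final).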
An asterisk follows results filed as active; i = inactive; u = inconclusive; x = no result given; ! = not confirmed by another sample; [ ] = another dose, or the depositor's remark. The call rests on the fitted dose curve; in most records, active means well fitted curve in the direction sought with a large enough effect; inconclusive means small, poorly fitted or top-dose-only effect, or another doubt; inactive means no such curve, though single readings can be large; an effect the other way counts as inactive or inconclusive. Potency means the concentration at half of the fitted maximal effect.

SMILES	HTT aggregate	TGFb SMAD3 inh	HTT cytoprotect	HepG2 tox	ATXN viability	ATXN2 expr inh
COc1cccc(CNCCSc2nnnn2C)c1OCc1ccc(Cl)cc1	x	17.8µM*	x	-0.2%	i	u
CC[N+](C)(C)c1ccc(/C=C/c2ccc3ccccc3n2)cc1	x	6.31µM*	x	-55.9%	x	x
C=C1C(=O)c2sccc2C(c2ccc(OC)c(OC)c2)C1COC(C)=O (stereo not drawn)	x	0.708µM*	x	4.47µM*	x	u
COc1cc(=O)n2c(c1C(=O)N(C)Cc1cscn1)CCN(C(=O)c1ccc(C)c(C)c1)CC2	x	x	x	x	i	x
CCOC(=O)C(=CNc1ccc2c(c1)nnn2-c1ccc(Cl)cc1)C(=O)OCC	15.8%	7.6%	17.8%[0.074 µM]	16.2%	u	23.8µM*
Cc1cc(N2CCN(c3ccc([N+](=O)[O-])c4cccnc34)CC2)c2ccccc2n1	4.1%	u	5.1%[10 µM]	3.16µM*	u	u
Cc1ccc(NC(=O)Cc2nn(C)c(=O)c3ccccc23)cc1F	3.55µM*	0.0%	-27.2%	-28.7%	i	-9.6%
Cn1nnnc1Sc1ncnc2scc(-c3ccc(C(F)(F)F)cc3)c12	x	u	x	-111.7%	11.2µM*	3.98µM*
CCOC(=O)N1CCC(NC(=O)c2ccc(Cl)cc2)CC1	-27.6%[9.22 µM]	37.6%	9.7%[10 µM]	66.5%	u	x
c1ccc(CCNc2nc(-c3ccccc3)cs2)cc1	x	x	x	x	i	225.9%
O=S(=O)(O)c1ccc2c(N=Nc3c(O)ccc4ccccc34)cccc2c1	x	x	-7.6%[10 µM]	x	x	x
CC(=O)Nc1cc(NC(C)=O)cc(-c2nc3ccccc3[nH]2)c1	-11.9%[9.22 µM]	7.08µM*!	-13.1%[10 µM]	12.6µM*!	31.6µM*!	u
O=C(NC1CCCC1)c1ccc(CSc2nc3cccnc3n2Cc2ccccc2)cc1	x	17.8µM*	x	-43.0%	i	7.4%
Cc1ccc2sc(N(CCCN(C)C)C(=O)c3ccc(S(=O)(=O)N4CCCCCC4)cc3)nc2c1C	x	u	x	-84.7%	i	u
CCc1c(C)sc(NC(=O)c2cc(-c3cc(OC)ccc3OC)on2)c1C#N	16.1%	1.5%	-49.0%	1.6%	x	14.1µM*
CC1=C(C(=O)N(C)C)CC(CC(=O)NCC2CCCCC2)C(=O)N1Cc1ccc(C(C)(C)C)cc1 (stereo not drawn)	x	-29.5%	x	-31.4%	u	u
COc1cc(-c2cc(C)c3c(OC)ccc(OC)c3n2)cc2c1OCCN(C(=O)C(C)c1n[nH]c(=O)c3ccccc13)C2 (stereo not drawn)	x	x	x	x	i	x
Nc1ccc2ncccc2c1N	u	3.4%	-4.7%[10 µM]	-5.0%	i	-7.2%
Cc1ccc(-c2nn3c(C)nnc3s2)cc1NC(=O)c1ccc(-c2ccc(Cl)cc2Cl)o1	-26.7%[9.22 µM]	u	-32.5%[0.074 µM]	-54.8%	x	8.91µM*
OC(CNCC1CCCO1)Cn1c2ccc(Cl)cc2c2cc(Cl)ccc21 (stereo not drawn)	9.9%	u	-78.5%	-100.4%	u	u
COC(=O)[C@@H]1CCCN1C(=O)c1cc(NC(=O)C2CCC2)c2c(c1)nc(-c1ccncc1)n2C	x	x	x	x	i	x
C=CC(=O)Nc1cccc(N(C)c2ccnc(Nc3ccc(N4CCN(C)CC4)cc3)n2)c1	x	5.01µM*	x	0.2%	15.8µM*	u
CC(=O)O[C@@H]1[C@@H](O)CN[C@@H]1Cc1ccccc1	x	u	x	-17.8%	x	x
CCn1c(=O)c([N+](=O)[O-])c(Cl)c2ccccc21	u	u	-36.5%[10 µM]	-57.0%	35.5µM*	-5.3%[11.3 µM]
COc1ccc(S(=O)(=O)N2CCCCC2)cc1NC(=O)c1ccc([N+](=O)[O-])o1	18.1%	-9.5%	-7.4%	-0.1%	i	2.6%
CC(=O)c1ccc(Oc2ncnc3sccc23)cc1	-9.6%	14.1%	-1.2%	-2.8%	i	16.2%
COc1cccc(NC(=S)NC(Cc2ccccc2)c2ccccc2)c1 (stereo not drawn)	x	22.4µM*	x	-23.9%	i	x
